As a reminder, the Inhibition is the relative decrease from the control value, in per cent.

Entries with a potency or affinity are not part of this list.

Here are results for 23 compounds from ChEMBL document CHEMBL4513154, “CO-ADD screening of Jain University (India) compounds”.

The test system of one assay is Klebsiella pneumoniae. The settings on record: Concentration 32 ug.mL-1; ASSAY_TEST Inhibition of Bacterial Growth; detection method Absorption (OD600); MEDIA CAMHB; plate type 384well; NBS; CORNING #3640; time 18 hr.
A further assay has as its system Candida albicans. The settings on record: 32 ug/mL.
The next assay has as its system Cryptococcus neoformans. The note with it: Concentration 32 ug.mL-1; ASSAY_TEST Inhibition of Fungal Growth; detection method Resazurin; Absorption (OD600-OD570); plate type 384well; NBS; CORNING #3640. In general terms: The colour change of resazurin is a common sign of viable cells or microbes.

`CCc1ccc(Nc2nc(N)c(-c3nc4ccccc4c(=O)n3-c3ccc(CC)cc3)s2)cc1`: the Inhibition is 12.46% in the assay with Klebsiella pneumoniae, 3.1% in the assay on Candida albicans and -48.5% in the assay with Cryptococcus neoformans.
Take `Nc1nc(Nc2ccc(Cl)cc2)sc1-c1nc2ccccc2c(=O)n1-c1ccccc1`: the Inhibition with Klebsiella pneumoniae was 6.62%; in the assay on Candida albicans, 3.78%; in the assay with Cryptococcus neoformans, -54.18%.
Turning to `Clc1ccc2nc(-c3cscn3)n(Cc3ccccc3)c2c1`, the Inhibition with Klebsiella pneumoniae was 10.47%; in the assay with Candida albicans, 0.38%; with Cryptococcus neoformans, -41.97%.
Regarding `CCc1ccc(-n2c(-c3sc(Nc4ccccc4)nc3N)nc3ccccc3c2=O)cc1`, the Inhibition in the assay on Klebsiella pneumoniae is -7.9%; with Candida albicans it was 0.25%; in the assay on Cryptococcus neoformans, -54.61%.
For `Clc1cccc2c1nc(-c1cscn1)n2Cc1ccccc1`, in that order: 10.03%, 5.46% and -32.31%.
For `CC(C)c1ccc(Cn2c(-c3cscn3)nc3c(Cl)cccc32)cc1`, in that order: 2.02%, 2.25% and -5.86%.
For the compound `CCc1ccc(Nc2nc(N)c(-c3nc4ccccc4c(=O)n3-c3ccccc3)s2)cc1`, the Inhibition is 10.03% in the assay with Klebsiella pneumoniae, 6% in the assay with Candida albicans and -53.41% in the assay on Cryptococcus neoformans.
Consider `N=C(Nc1ccccc1)c1cscn1`, for which the results for the Inhibition with Klebsiella pneumoniae, in the assay on Candida albicans and in the assay on Cryptococcus neoformans were -2.19%, 6.13% and 4.1%, respectively.
In the case of `Cn1c(-c2cscn2)nc2c(Cl)cccc21`, the results for the Inhibition in the assay with Klebsiella pneumoniae, in the assay with Candida albicans and in the assay on Cryptococcus neoformans were -3.44%, 4.84% and -43.05%, respectively.
As to `N#Cc1ccccc1-c1ccc(Cn2c(-c3cscn3)nc3c(Cl)cccc32)cc1`, the Inhibition with Klebsiella pneumoniae was -3.22%; with Candida albicans it was 5.26%; with Cryptococcus neoformans, -8.16%.
`N#Cc1ccccc1-c1ccc(Cn2c(-c3cscn3)nc3cc(Cl)ccc32)cc1`: the Inhibition in the assay with Klebsiella pneumoniae is 8%; with Candida albicans, -1.51%; in the assay with Cryptococcus neoformans it was -36.18%.
Take `N=C(Nc1ccccc1Cl)c1cscn1`: the figures for the Inhibition in the assay on Klebsiella pneumoniae, in the assay on Candida albicans and in the assay with Cryptococcus neoformans were 17.83%, 2.14% and -8.23%, respectively.
For `N#Cc1ccccc1-c1ccc(Cn2c(-c3cscn3)nc3ccc(Cl)cc32)cc1` the same measures were 6.08%, 1.5% and -28.09%.
In the case of `Nc1nc(Nc2ccccc2)sc1-c1nc2ccccc2c(=O)n1-c1ccccc1`, the Inhibition in the assay on Klebsiella pneumoniae was 11.02%; in the assay with Candida albicans, 6.03%; with Cryptococcus neoformans it was -28.85%.
In the case of `Fc1cc(Cn2c(-c3cscn3)nc3c(Cl)cccc32)cc(C(F)(F)F)c1`, the results for the Inhibition in the assay on Klebsiella pneumoniae, in the assay on Candida albicans and with Cryptococcus neoformans were -0.75%, 3.24% and -8.45%, respectively.
Regarding `Clc1cccc2[nH]c(-c3cscn3)nc12`, the Inhibition is 5.98% in the assay with Klebsiella pneumoniae, 15% in the assay with Candida albicans and -19.67% in the assay on Cryptococcus neoformans.
Turning to `Clc1ccc2c(c1)nc(-c1cscn1)n2Cc1ccccc1`, the Inhibition in the assay with Klebsiella pneumoniae is 12.29%; in the assay with Candida albicans, 1.89%; in the assay with Cryptococcus neoformans it was -24.56%.
`O=[N+]([O-])c1ccc(Cn2c(-c3cscn3)nc3ccccc32)cc1`: the Inhibition is 13.21% in the assay on Klebsiella pneumoniae, 3.4% with Candida albicans and -41.75% with Cryptococcus neoformans.
In the case of `CCc1ccc(Nc2nc(N)c(-c3nc4ccccc4c(=O)n3-c3ccc(Cl)cc3)s2)cc1`, the Inhibition with Klebsiella pneumoniae was 12.28%; with Candida albicans, 0.52%; in the assay with Cryptococcus neoformans, -34.77%.
For `N#Cc1ccccc1-c1ccc(Cn2c(-c3cscn3)nc3ccccc32)cc1`, in that order: 13.6%, 1.96% and -25.26%.
As for `N#Cc1ccc(Cn2c(-c3cscn3)nc3c(Cl)cccc32)cc1`, the Inhibition is -10.25% with Klebsiella pneumoniae, 4.47% in the assay on Candida albicans and -42.41% in the assay with Cryptococcus neoformans.
On to `Cn1c(-c2cscn2)nc2cc(Cl)ccc21`, for which the Inhibition in the assay on Klebsiella pneumoniae was 8.32%; in the assay on Candida albicans, 0.35%; in the assay on Cryptococcus neoformans it was -39.47%.
For the compound `Nc1nc(Nc2ccccc2)sc1-c1nc2ccccc2c(=O)n1-c1ccc(Cl)cc1`, the Inhibition in the assay with Klebsiella pneumoniae was -25.33%; in the assay with Candida albicans, 3.54%; in the assay with Cryptococcus neoformans, -43.66%.
